This passage reports inhibition results from PubChem BioAssay AID492956 (The Scripps Research Institute Molecular Screening Center, 2010).

Molecules are shown by their SMILES. Values joined by “and” are separate entries in the source; they are usually repeats but may differ in a detail not shown here. Equal entries are not always repeated. Screen size: about 340,000 compounds; about 3,300 (0.97%) were called active. The full list was thinned out, with actives kept by preference. Values without a mark were called inactive.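 Rule for the calls: active = inhibition above the mean over all tested compounds plus 3 SD (cut at about 30% in these data); inactive = the rest.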

The assay concerns the target Platelet-activating factor acetylhydrolase 2, cytoplasmic (Homo sapiens) (UniProt Q99487). As to the kind of experiment: PAFAH2 enzyme inhibitors, primary screen, biochemical, fluorescence polarization, human (AID 492956).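 Note: inhibitors block probe labeling of enzyme so polarization drops; 0% = enzyme with DMSO and 100% = wells lacking PAFAH2 protein.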 The conditions noted are these: recombinant PAFAH2, FP-rhodamine activity probe, at 3.39 µM, hits give high values.
For the compound `CC1CCCCN1C(=O)Cn1c(=O)oc2cc(S(=O)(=O)N3CCCCC3)ccc21` (stereo unspecified), the inhibition is 0.32%. To `O=C(COC(=O)c1ccc(F)cc1)Nc1ccc2c(c1)OCO2` belongs 81% (active).

With `CC(=O)Nc1ccc(NC(=O)COc2ccc(-c3ccccc3)cc2)cc1`, the inhibition is -5.15%. To `CCn1ccnc1CNC(=O)CC1C(=O)NCCN1CCCc1ccccc1` (stereo unspecified) belongs -0.69%.

For `CC1CCc2sc(C(=O)N/N=C/C3CCCCC3)cc2C1` (stereo unspecified), the inhibition was 0.32%. Turning to `Cc1ccc(S/C(=N\S(=O)(=O)c2ccc(Cl)cc2)c2ccccc2)cc1`, the inhibition is 5.84%. In the case of `CC(OC(=O)c1c(F)cccc1F)C(=O)NCCC1=CCCCC1` (stereo unspecified), the inhibition was 8.3%. Regarding `O=C(COc1ccc(S(=O)(=O)N2CCCCC2)cc1)NCc1ccccn1`, the inhibition was 9.09%. To `Cc1cc(C(=O)OCC(=O)Nc2ccc(F)c(F)c2)c(C)o1` belongs 81.8% (active); to `CCCCCNC(=O)C1c2ccccc2Oc2ccccc21`, -0.79%. Consider `Cc1ccc(/C=N/NC(=O)Cn2ccc(C(F)(F)F)n2)o1`, for which the inhibition was -1.08%. To `Cc1[nH]c(C)c(S(=O)(=O)N2CCN(c3cccc(C(F)(F)F)c3)CC2)c1C(=O)N1CCCCC1` belongs 8.89%; to `CC(=O)Nc1ccc(N2C(=O)CCC2=O)cc1C`, -0.05%. For the compound `COc1ccccc1NC(=O)COC(=O)c1ccccc1SCC(=O)N1CCCC1`, the inhibition is 16.2%. `CCOc1ccc(/C=N/OCC(=O)NCc2cccs2)cc1`: the inhibition is 4.81%. For the compound `CC(=O)Oc1ccc(-c2nc3c(C)cccc3c(=O)o2)cc1`, the inhibition is 40.7% (active). On to `CC(C)(C)c1ccc(Cn2nnc3c(=O)[nH]c(C4CCCN(C(=O)c5ccco5)C4)nc32)cc1` (stereo unspecified), for which the inhibition was -1.16%. To `Cc1nnc(NC(=O)CSc2nccn2-c2cccc(C)c2C)s1` belongs 6.92%; to `COC(=O)C1CCN(C(=O)c2ccc3oc(Cc4ccc(Cl)cc4)nc3c2)CC1`, -2.24%; to `CCC1OC(c2ccc([N+](=O)[O-])cc2)=Nc2ccccc21` (stereo unspecified), 33.1% (active). For `Nc1c(C(=O)OCC(=O)Nc2ccc(OC(F)F)cc2)[nH]c(=O)[nH]c1=O`, the inhibition was 5.59%. To `NC(=O)CSc1nnc(NC(=O)c2ccc3ccccc3c2)s1` belongs 1.32%; to `CCCCCN(C(=O)CCC(=O)OCCOc1ccc(OC)cc1)c1c(N)n(CCCC)c(=O)[nH]c1=O`, 0.6%; to `O=[N+]([O-])c1ccc(O)c(/C=N/Nc2ccccc2[N+](=O)[O-])c1`, 51.1% (active). With `CC(C)CNC(=O)COC(=O)c1ccccc1OCC(=O)Nc1ccc(Br)cc1`, the inhibition was -2.18%.

On to `COc1ccc(Cc2nc3ccc(C(=O)N4CCC(N(C)C)C4)cc3o2)cc1` (stereo unspecified), for which the inhibition is 1.02%. To `Cc1ccc(NC(=O)COC(=O)C2CC2)cc1S(=O)(=O)N1CCOCC1` belongs 77.5% (active); to `CCOCc1nnc(NC(=O)CCC2CCCCC2)s1`, 3.07%. To `O=[N+]([O-])c1cc(S(=O)(=O)NCCc2ccccn2)ccc1Cl` belongs 4.86%; to `Cc1ccc(C(=O)OCC(=O)Nc2ccc(Cl)cn2)cc1S(=O)(=O)N1CCOCC1`, 55.8% (active); to `O=[N+]([O-])c1ccc(N2CCOCC2)cc1`, 6.57%. As for `COc1ccc(C(=O)OCC(=O)NCC2CCCCC2)cc1S(=O)(=O)N1CCCc2ccccc21`, the inhibition is 74.5% (active). For `COc1ccc(C(=O)OCC(=O)NCCCc2ccccc2)cc1OC`, the inhibition is 55.4% (active). As for `COc1ccc(CNC(=O)COC(=O)c2sccc2C)cc1OC`, the inhibition was 5.02%. For the compound `CC(=O)Nc1ccc(S(=O)(=O)NCC2CCC(C(=O)NCCc3ccccc3)CC2)cc1` (stereo unspecified), the inhibition is 6.72%.

Take `COc1ccc(S(=O)(=O)NCC(=O)NCc2cc(=O)n(C)c(=O)n2C)cc1F`: the inhibition is -4.5%. To `CC(=O)NC(CC(=O)Nc1nccs1)c1ccccc1` (stereo unspecified) belongs 0.3%; to `O=C(/C=C/c1cccs1)c1cc(Cl)ccc1OC(=O)N1CCOCC1`, 72.8% (active).

As to `N#Cc1nc(COc2ccc(Cl)cc2)oc1N1CCCC1`, the inhibition was -5.85%. To `O=C(Nc1nnc(SCc2c(Cl)cccc2Cl)s1)C1CCCO1` (stereo unspecified) belongs 35.8% (active). For `CC(=O)c1cccc(OCC(=O)OCC(=O)Nc2cc(S(=O)(=O)N3CCCCC3)ccc2C)c1`, the inhibition was 1.56%. Turning to `COCCN(CCOC)c1nc(N)c2c(N)nc3c(c2c1C#N)CC(=O)N3Cc1ccc(Cl)cc1`, the inhibition is 5.58%. `C/C(=N\NC(=O)c1ccc(C)cc1)C1C(=O)c2ccccc2C1=O`: the inhibition is 14.8%. As for `COc1ccc(O)c(C(=O)c2cnc3onc(C(C)C)c3c2)c1`, the inhibition is -6.85%. To `COc1cccc(NC(=O)COC(=O)c2ccc3ccccc3n2)c1` belongs -5.69%. For `CCCC1OC23CCCCC2C(C#N)(C#N)C1(C#N)C(=N)O3` (stereo unspecified), the inhibition is 35.4% (active). To `O=C(COC(=O)CC1CC2CCC1C2)NC(=O)NC1CCCC1` (stereo unspecified) belongs 1.25%; to `CC(=O)N(C1=C(Cl)C(=O)c2ccccc2C1=O)c1ccc(C(=O)O)cc1`, 10.5%; to `NS(=O)(=O)c1cccc(NC(=O)COC(=O)/C=C/c2ccco2)c1`, 26.1%. As for `COc1ccccc1Nc1nc(N)nc(CSC(=S)N2CCOCC2)n1`, the inhibition is 30.8% (active). Regarding `NC(=O)c1ccc(NC(=O)COC(=O)c2ccc([N+](=O)[O-])cc2)cc1`, the inhibition was 0.64%. To `CCO[C@@H]1OC(C(=O)NCc2nc3ccccc3[nH]2)=C[C@H](C2CCCCC2)[C@H]1CCCO` belongs -12.7%. To `COc1ccccc1C(=O)OCC(=O)Nc1cccc(S(=O)(=O)NC2=NCCCCC2)c1` belongs 12.3%. To `CCOC(=O)C1CCCCN1Cc1ccc(OC)c(OC)c1OC` (stereo unspecified) belongs -0.46%. Regarding `O=C(NC1CCCC1)C1CC(=O)N(c2ccc(F)cc2)C1` (stereo unspecified), the inhibition was 5.88%.

`COc1ccccc1CNC(=O)COC(=O)c1cccs1`: the inhibition was 60.2% (active). Regarding `CC(N=Cc1nc(-c2ccccc2)oc1O)c1ccccc1` (stereo unspecified), the inhibition was 21%. Take `COc1ccccc1CNC(=O)COC(=O)c1sc(C)nc1C`: the inhibition is 36.3% (active). To `C=CCOc1ccc(/C=C/C(=O)OC(C)C(=O)Nc2ccc(NC(C)=O)cc2)cc1` (stereo unspecified) belongs -1.01%; to `CCOc1ccc(OCC)c(NC(=O)C(NS(=O)(=O)c2ccc3c(c2)oc(=O)n3C)C(C)C)c1` (stereo unspecified), -6.23%; to `Cc1cccc(C(=O)Nc2ccc(C(=O)N/N=C/c3cccc(C)n3)cc2)c1`, -6.77%.

`Cc1cccc(C(=O)OCC(=O)NCC(C)C)c1O`: the inhibition was 3.36%. To `CSc1ccc(S(=O)(=O)N2CCC(C(=O)NCc3ccncc3)CC2)cc1` belongs 0.67%; to `CC(C)c1nnc(NC(=O)COC(=O)/C=C/c2ccc([N+](=O)[O-])cc2)s1`, -1.12%; to `O=C(O)Cc1csc(-c2cccc(Oc3ccccc3)c2)n1`, 3.06% and 0.17%. With `COCCNC(=O)CN(Cc1ccco1)C(=O)CCC(=O)Nc1nccs1`, the inhibition is -1%.

Consider `CC1CCCCC1NC(=O)CO/N=C/c1ccc(OC(F)F)cc1` (stereo unspecified), for which the inhibition is 5.23%.

As for `Cc1ccc(NC(=O)CN(C)S(=O)(=O)c2cnc[nH]2)cc1C`, the inhibition is 4.95%. As for `NC(=O)Nc1ccc(C(=O)OCC(=O)NC2CCCc3ccccc32)cc1` (stereo unspecified), the inhibition was 71.5% (active).

As for `O=c1[nH]c(/C=C/c2cccc(Br)c2)nc2ccccc12`, the inhibition was 6.48%. As for `CC(C)N(Cc1ccccc1)C(=O)COC(=O)c1ccccc1SCC(=O)N1CCCC1`, the inhibition was -10.1%. To `CN1C(=O)/C(=C/C=C2\SCCN2C)OC1=S` belongs -4.81%; to `O=C(NC(=O)c1ccccc1N1CCCCC1)Nc1ccc(Br)cc1`, -2.91%. To `COc1cccc(/C=N/Nc2ccc(S(=O)(=O)Nc3ccccc3C(=O)O)cc2[N+](=O)[O-])c1O` belongs 27.3%; to `O=C(Nc1cccc2c1CCCC2)C1CCN(C(=O)NC2CCCCC2)CC1`, -4.67%.

Regarding `CCc1ccc(C2C(C#N)=C(N)N(N3CCOCC3)C3=C2C(=O)CC(C)(C)C3)s1` (stereo unspecified), the inhibition was 0.28%. To `COc1cc2c(cc1NC(=O)COC(=O)/C=C/c1ccccc1)oc1ccccc12` belongs 1.23%; to `COCCCNC(=O)c1c(F)c(F)c(F)c(F)c1F`, -4.37%. As for `N[C@@H](Cc1ccccc1)C(=O)N1CCC(C(=O)NCC(=O)Nc2ccc(F)cc2)CC1`, the inhibition was -5.9%.

`NC[C@H](Cc1ccccc1)NCCc1cc(C(F)(F)F)cc(C(F)(F)F)c1`: the inhibition is -1.16%. To `Cc1cc(NC(=O)COC(=O)/C=C/c2ccc(C)o2)no1` belongs 33.3% (active); to `O=C(COC(=O)Cc1ccc([N+](=O)[O-])cc1)NC1CCCCCC1`, 2.56%; to `COc1cc(NC(=O)COC(=O)c2cc(S(=O)(=O)N3CCOCC3)ccc2F)cc(OC)c1`, -0.21%. To `CN(C)S(=O)(=O)c1cccc(NC(=O)COC(=O)/C=C/c2cccs2)c1` belongs 72.2% (active); to `O=C(NNc1nc(N2CCCC2)nc(N2CCCC2)n1)c1ccccc1`, 8.18%; to `Cc1cc(-n2cnc(-c3cn(C)nc3C)n2)no1`, 2.99%.

On to `O=C(Nc1ccc(N2CCOCC2)cc1)c1ccc(-c2ccccc2[N+](=O)[O-])o1`, for which the inhibition was -11.3%. Turning to `CS(=O)(=O)c1ccc(Cl)c(NC(=O)COC(=O)c2cccc(S(=O)(=O)N3CCCC3)c2)c1`, the inhibition was 32.3% (active). To `COc1ccccc1-n1ccnc(SCC(=O)NC2CCCCC2)c1=O` belongs -2.23%; to `COCCNC(=O)CN1C(=O)CSc2ncccc21`, 3.18%; to `COc1cc(/C=C/C(=O)OCC(=O)NC2CC2)cc(OC)c1OC`, 9.4%. With `CCN(CC)c1ccc(C(=O)OCC(=O)c2ccco2)cc1`, the inhibition was 35.1% (active). To `Cn1cccc1C(=O)OCC(=O)NCCc1ccccc1` belongs 12.9%; to `Cc1ccc2[nH]c(=O)c(CN(C)S(=O)(=O)c3cccc4nonc34)cc2c1`, -8.49%.

As to `COc1ccc(C(=O)NCC2CCCCC2)cc1S(=O)(=O)N1CCCC1`, the inhibition was 3.82%. In the case of `CC(CCc1ccccc1)NC(=O)COC(=O)c1ccc(F)cc1` (stereo unspecified), the inhibition was 28%.

As for `O=[N+]([O-])c1ccc(C=Nc2ccc(Cl)cc2Cl)s1`, the inhibition was 63.8% (active). To `COc1cc2c(C(=O)N3CCN(C)CC3)c(CSc3ccccc3)n(C)c2cc1Br` belongs -5.01%; to `O=C(COC(=O)/C=C/c1cccc(Cl)c1)NCc1cccs1`, 37% (active). Consider `CCN1CCN(c2ccc(S(=O)(=O)N3CCCCC3)cc2NC(=O)Cc2c(Cl)cccc2Cl)CC1`, for which the inhibition is 12.9%. As to `Nc1nnnn1/N=C/c1cc([N+](=O)[O-])ccc1O`, the inhibition is -12.5%.
